Experimental data from PubChem BioAssay (EPA / NIEHS).
Activity calls are given as the source filed them. Rule for the calls: active = hit-call score of the fitted dose curve at least 0.9, where 1 is the maximum; inactive = score below 0.9.

Read-out: CYP2C8 (gene 1558)
Test: LTEA_HepaRG_CYP2C8: Life Technologies and Expression Analysis (LTEA) Assay for CYP2C8 using HepaRG (AID 2283483)
Settings: mRNA level, 48 h; actives raise or lower the signal
Procedure: LTEA_HepaRG is a cell based, multiplexed-readout assay that uses HepaRG, a human liver cell line, with measurements taken at 48 hours after chemical dosing on a 96-well plate.LTEA_HepaRG_CYP2C8 is one of 102 assay component(s) measured in the LTEA HepaRG cell culture assay. It is a marker of NR mediated metabolism.Data from the assay component LTEA_HepaRG_CYP2C8 was analyzed into 1 endpoint. This assay endpoint, LTEA_HepaRG_CYP2C8, was analyzed with bidirectional fitting relative to DMSO as the negative control and baseline of activity. Using a type of inducible reporter, measures of mRNA induction for gain or loss-of-signal activity can be used to understand regulation of transcription factor activity. To generalize the intended target to other relatable targets, this assay endpoint is annotated to the cyp intended target family, where the subfamily is xenobiotic metabolism.
A total of 1060 chemcials from the ToxCast library were tested in eight-point concentration-response experiments. Cell culture and cytotoxicity assays were conducted at Thermo Fisher Scientific's Custom Services facility (Madison, WI). A single lot of human HepaRG cells (Thermo Fisher Scientific, Frederick, MD) was used for the cell culture experiments. 96-well format collagen type I coated plates of human HepaRG cells were prepared using established methods. Briefly, cryopreserved HepaRG cells were thawed, plated at a density of approximately 100,000 cells/well in HepaRG Thaw, Plate, and General Purpose media (HPRG770, Thermo Fisher Scientific), and incubated for 48 hours. 0.5% DMSO was selected as vehicle control to balance the requisite need of DMSO in HepaRG cultures to maintain differentiation (for example, baseline metabolism, proportions of hepatocytes vs. cholangiocytes), while enabling further hepatic receptor pathway activation (for example, PXR and CAR) in response to chemical exposure. 48 hours after plating, the culture medium was replaced with HepaRG Serum-Free Incudtion Media. Cells were exposed to each test chemical in duplicate and maintained in CO2 incubators for another 48 hours. Chemical plates were thawed to room temperature and 200x concentrations of treatment groups were prepared. 8-point conentration-reponse curves were made with the highest exposure at 100 uM, followed by half-log dilutions, all in 0.5% DMSO. Each test plate contained variouse controls, induction positive controls (1mM phenobarbital), cytotoxicity positive controls ([…] aflatoxin B1), vehicle controls (0.5% DMSO), and total lysis controls (0.5% DMSO). Cell morphology images were taken using an Essen IncuCyte FLR automated microscope, with six 96-well plates imaged in about 24 minutes. Images were captured and exported and JPEG files. Spent culture media was transfered to black-well plates for the LDH assay, and remaining media was sorted at -80 C for later use. Cells were treated with RLT buffer and frozen until shipped for gene expression analysis. Total RNA was isolated from the cell suspension in 75 uL of Buffer RLT (Qiagen, Germantown, MD 20874) by Quintiles/Expression Analysis (Durham, NC) using a custom isolation procedure. Total RNA from each plate well was transferred to a preamplification plate. Fluidigm's 96.96 Dynamic ArrayTM (Fluidigm, Amsterdam, the Netherlands) technology was used for gene expression analyses by quantitative reverse transcription polymerase chain reaction (qRT-PCR, performed by Quintiles/Expression Analysis, Durham, NC)89. Standard TaqManTM Assays (Applied Biosystems/ThermoFisher Scientific, Foster City, CA) were used to assess the expression of 93 genes selected based on their selectivity and sensitivity to important hepatic receptors known to be modulated by environmental chemicals; importance in human hepatocyte functionality; and hepatotoxicity. […]

**Q.** Which AC50 does the source give for `CCOC(=O)COc1cc(-c2nn(C)c(OC(F)F)c2Cl)c(F)cc1Cl` here?
**A.** 50 µM (active)

**Q.** `CON=C(C(=O)OC)c1ccccc1CON=C(C)c1cccc(C(F)(F)F)c1` was tested. Which outcome did it give?
**A.** inactive

**Q.** For `CC(C1CC1)C(O)(Cn1cncn1)c1ccc(Cl)cc1` (stereo not given), which AC50 is on record?
**A.** 0.327 µM (active)

**Q.** With `C[N+]1(C)CCCCC1` as the compound, how does the outcome read?
**A.** inactive

**Q.** How did the outcome turn out when `CCC(=NOC/C=C/Cl)C1=C(O)CC(C2CCOCC2)CC1=O` (stereo not given) was run?
**A.** inactive

**Q.** For `Nc1c(Cl)cc([N+](=O)[O-])cc1Cl`, which AC50 is on record?
**A.** 78.4 µM (active)

**Q.** How did the outcome turn out when `CNc1cnn(-c2cccc(C(F)(F)F)c2)c(=O)c1Cl` was run?
**A.** inactive

**Q.** With `CCc1cccc(CC)c1N(COC)C(=O)CCl` as the compound, how does the outcome read?
**A.** inactive

**Q.** With `CCOP(=S)(OCC)Oc1ccc([N+](=O)[O-])cc1` as the compound, how does the outcome read?
**A.** inactive

**Q.** For `CCOP(=O)(OCC)Oc1cc(C)nc(C(C)C)n1`, which outcome is on record?
**A.** inactive

**Q.** With `COc1cc(OC)nc(Sc2cccc(Cl)c2C(=O)O)n1` as the compound, how does the outcome read?
**A.** inactive

**Q.** For `C=C(C)[C@H]1Cc2c(ccc3c2O[C@@H]2COc4cc(OC)c(OC)cc4[C@@H]2C3=O)O1`, which AC50 is on record?
**A.** 1.36 µM (active)

**Q.** Which AC50 does the source give for `O=[N+]([O-])c1cc(C(F)(F)F)c(Cl)c([N+](=O)[O-])c1Nc1ncc(C(F)(F)F)cc1Cl` here?
**A.** 26.8 µM (active)

**Q.** With `FC(F)C(F)(F)OCC(Cn1cncn1)c1ccc(Cl)cc1Cl` (stereo not given) as the compound, how does the AC50 read?
**A.** 24.6 µM (active)

**Q.** Which AC50 does the source give for `COc1ccc(C(=CC(=O)N2CCOCC2)c2ccc(Cl)cc2)cc1OC` here?
**A.** 10.4 µM (active)

**Q.** Which outcome does the source give for `CCNc1nc(Cl)nc(NC(C)(C)C#N)n1` here?
**A.** inactive

**Q.** `CN(C)C(=O)Nc1cccc(C(F)(F)F)c1` was tested. Which AC50 did it give?
**A.** 12.1 µM (active)

**Q.** With `CCCCOC(=O)[C@@H](C)Oc1ccc(Oc2ccc(C#N)cc2F)cc1` as the compound, how does the outcome read?
**A.** inactive

**Q.** With `CC1=NNC(=O)N(/N=C/c2cccnc2)C1` as the compound, how does the outcome read?
**A.** inactive

**Q.** For `C#CC(C)(C)NC(=O)c1cc(Cl)cc(Cl)c1`, which outcome is on record?
**A.** inactive

**Q.** With `CC[C@H](C)[C@H]1O[C@]2(C=C[C@@H]1C)C[C@@H]1C[C@@H](C/C=C(\C)[C@@H](O[C@H]3C[C@H](OC)[C@@H](O[C@H]4C[C@H](OC)[C@@H](NC)[C@H](C)O4)[C@H](C)O3)[C@@H](C)/C=C/C=C3\CO[C@@H]4[C@H](O)C(C)=C[C@@H](C(=O)O1)[C@]34O)O2` as the compound, how does the outcome read?
**A.** inactive

**Q.** `CSc1nc(NC(C)C)nc(NC(C)C)n1` was tested. Which outcome did it give?
**A.** inactive

**Q.** How did the outcome turn out when `CCCCOC(=O)c1ccccc1C(=O)O` was run?
**A.** inactive

**Q.** How did the AC50 turn out when `CC(Oc1cccc(Cl)c1)C(=O)O` (stereo not given) was run?
**A.** 14.4 µM (active)

**Q.** `CCCCN(CC)c1c([N+](=O)[O-])cc(C(F)(F)F)cc1[N+](=O)[O-]` was tested. Which outcome did it give?
**A.** inactive

**Q.** Which outcome does the source give for `CC(C)N(C(=O)SCC(Cl)=C(Cl)Cl)C(C)C` here?
**A.** inactive

**Q.** How did the outcome turn out when `CNC(=O)ON=C(C)SC` was run?
**A.** inactive

**Q.** `Cc1cc(C2CC2)nc(Nc2ccccc2)n1` was tested. Which outcome did it give?
**A.** inactive

**Q.** For `CCCOCC(=Nc1ccc(Cl)cc1C(F)(F)F)n1ccnc1`, which AC50 is on record?
**A.** 25.7 µM (active)

**Q.** `CC(C)=CC1C(C(=O)OCN2C(=O)C3=C(CCCC3)C2=O)C1(C)C` (stereo not given) was tested. Which outcome did it give?
**A.** inactive

**Q.** `Nc1nc(N)nc(NC2CC2)n1` was tested. Which outcome did it give?
**A.** inactive

**Q.** With `CSc1nnc(C(C)(C)C)c(=O)n1N` as the compound, how does the outcome read?
**A.** inactive

**Q.** For `CCOC(=O)CC(SP(=O)(OC)OC)C(=O)OCC` (stereo not given), which outcome is on record?
**A.** inactive

**Q.** Which outcome does the source give for `C#CCC1=C(C)C(OC(=O)C2C(C=C(C)C)C2(C)C)CC1=O` (stereo not given) here?
**A.** inactive

**Q.** Which outcome does the source give for `CCOP(=S)(OCC)SCCSCC` here?
**A.** inactive

**Q.** `CNC(=O)ON=C(SC)C(=O)N(C)C` was tested. Which AC50 did it give?
**A.** 0.0994 µM (active)

**Q.** With `C[Si](Cn1cncn1)(c1ccc(F)cc1)c1ccc(F)cc1` as the compound, how does the AC50 read?
**A.** 71.8 µM (active)

**Q.** For `CCC(=O)Nc1ccc(Cl)c(Cl)c1`, which outcome is on record?
**A.** inactive

**Q.** Which AC50 does the source give for `CSC1=N[C@@](C)(c2ccccc2)C(=O)N1Nc1ccccc1` here?
**A.** 34.6 µM (active)

**Q.** Which outcome does the source give for `COP(=O)(OC)OC(Br)C(Cl)(Cl)Br` (stereo not given) here?
**A.** inactive
